HCV inhibitor: blocks hepatitis C virus; Huh7.5.1 HCVcc-Cre infection, luciferase reporter, 44 h; Potency, µM (top dose mostly 41.8 µM), for the others: at the highest dose activity change, negative = inhibition, most hits filed as inhibitors; hit rate 3.4% among 340,000; AID 651820; further: potency means the concentration at half of the fitted maximal effect
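HCVcc-Cre virus at an moi near 0.5 was added right after compound to cells cultured 4 h from seeding (1,000 cells/well). Luciferase activity was determined 44 h later, 15 min after substrate addition at RT.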
Sm TGR inh: S. mansoni TGR enzyme inhibition | Q962Y6 | purified TGR, DTNB reduction, TNB absorbance 405 nm | Potency, µM (doses to about 114 µM), inactives show at the highest dose activity change, negative = inhibition, hits mostly inhibitors | hit rate 3% among 360,000 | AID 485364; further: potency means the concentration at half of the fitted maximal effect; nearly all actives have a fitted effect of over 60% in size
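First, TGR (20 nM dispensed) and NADPH were mixed with compound. Second, a 15 min room-temperature incubation followed. Third, further NADPH and then DTNB were added to start the reaction. Finally, TNB absorbance was monitored kinetically.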
HCMV antiviral: blocks human cytomegalovirus replication; HFF cells, HCMV-luciferase reporter, 72 h; active compounds read low; hit rate 4.5% among 410,000; activity change, negative = inhibition, % at 57.5 µM; AID 1259415; in the data active means activity change below about -60%; inconclusive means no clear call, values can overlap the other calls; inactive means above about -39%
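Screen run at 2 compound doses on HFFs infected with reporter HCMV, MOI 1 PFU/cell. Luciferase activity from cell lysates at 72 h post infection gave inhibition relative to buffer-only and Salinomycin wells.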
FMDV inh: antivirals against foot and mouth disease virus | hit rate 1.2% among 410,000 | FMDV antiviral cell-based qHTS | Potency, µM (titrated, usually from 57.9 µM), inactives show top-dose activity change, negative = inhibition, most hits filed as inhibitors; calls by dose curve; tested in HEK293T cells; further: read-out not given here; potency means the concentration at half of the fitted maximal effect; nearly all actives have a fitted effect of over 45% in size
Vaccinia mCherry: inhibitors of vaccinia virus infection (mCherry reporter signal) | Vaccinia virus mCherry reporter infection, fluorescence | Potency, µM (highest dose often 36.5 µM), for inactives: at the highest dose activity change, negative = inhibition, hits mostly inhibitors | hit rate 0.63% among 310,000 | AID 720579; calls by dose curve; tested in A549 cells; further: potency means the concentration at half of the fitted maximal effect; nearly all actives have a fitted effect of over 35% in size
VACV Venus inh: vaccinia inhibition (Venus reporter) | hit rate 0.46% among 330,000 | Potency, µM (highest dose often 36.5 µM), inactives show at the highest dose activity change, negative = inhibition, most hits filed as inhibitors | AID 720580 | Vaccinia virus Venus reporter expression, fluorescence; calls by dose curve; tested in A549 cells; further: potency means the concentration at half of the fitted maximal effect; nearly all actives have a fitted effect of over 30% in size
The depositor's hits bear a star; i = inactive; ? = inconclusive; · = not tested or not shown; [ ] = remark or other dose. In the library only some 9.3% were active in any assay of this set; here they are far more common. Unless noted, the call rests on the fitted dose curve; in most records, active means well fitted curve in the direction sought with a large enough effect; inconclusive means small, poorly fitted or top-dose-only effect, or another doubt; inactive means no such curve, though single readings can be large; an effect the other way counts as inactive or inconclusive. On the % scale 0 is the no-effect control and ±100 the full control effect.

SMILES | HCV inhibitor | Sm TGR inh | HCMV antiviral | FMDV inh | Vaccinia mCherry | VACV Venus inh
O=C(CCS(=O)(=O)c1cccc2nonc12)NCc1ccc(Cl)cc1 | 13.2% | 35.5µM* | -18.8 | -9.4% | -7.4% | -10.4%
N#Cc1nc(Cc2cccc3ccccc23)oc1NCc1ccc(F)cc1 | ? | -4.3% | -33.1 | -7.5% | -8.1% | -26.7%
CCN1CCN(CCCNC(=O)CCCn2nc(C)c3sc4ccccc4c3c2=O)CC1 | -8.4% | -14.9% | -39.6 | -11.4% | · | ·
O=C(NCc1ccco1)c1cccs1 | -0.7% | 35.5µM* | 20.4 | -7.8% | · | 10.8%
COc1ccc(/C=C/C(=O)Nc2ccc3nc4c(c(Nc5ccc(OC)c(OC)c5)c3c2)CCCC4)cc1 | · | -10.8% | -98.8* | -19.1% | ? | ?
CCc1ccc(N2CCN(C(=O)c3ccc(OC)c(OC)c3)CC2)cc1 | ? | 0.2% | ? | ? | -14.4% | -17.1%
Cc1c(CCOC(=O)c2cc([N+](=O)[O-])cc([N+](=O)[O-])c2)sc[n+]1CC(=O)c1ccc(Br)cc1 | 10µM* | ? | -32.7 | -28.3% | -12.9% | -17.7%
COc1ccc(NS(=O)(=O)c2cc(N)ccc2N2CCCCC2)cc1 | -0.9% | -11.7% | -34.5 | 15.1% | · | ·
CC(=O)c1cc2c(cc1NC(=O)c1ccc(-n3nc(C)cc3C)cc1)OCO2 | ? | · | -31.8 | -13.5% | · | ·
CC(C)N1CCc2c(sc(NC(=O)CCc3ccccc3)c2C(N)=O)C1 | ? | -18.8% | -36.9 | 9.9% | · | ·
N/C(=N\OC(=O)c1cccc2ccccc12)c1cccnc1 | 11.2µM* | 0.0% | 191.4 | 52.1% | · | ·
Cn1nnc(NC(=O)/C=C/c2ccco2)n1 | 12.0% | 8.91µM* | -20.2 | 13.6% | i | 7.3%
CSc1nc(Cl)cc(=O)[nH]1 | 2.5% | 1.6% | -39.4 | -2.2% | i | -6.0%
CN(C)CCN=Cc1c(O)n(-c2ccc(S(=O)(=O)N3CCOCC3)cc2)c(=O)c2ccccc12 | 16.1% | 0.5% | -11.2 | -21.7% | -11.7% | -17.5%
C=CCn1c(N/N=C/c2ccc(O)cc2)nc2ccccc2c1=O | -14.3% | 2.8% | -65.0* | 36.6% | · | ·
O=C(Nc1cccc(C(=O)N2CCN(c3cccc(Cl)c3)CC2)c1)c1ccccc1 | 14.1µM* | -0.7% | -36.2 | -10.4% | · | ·
CC(=O)c1c(C)n(CC(=O)NCc2ccc3c(c2)OCO3)c2ccccc12 | 10µM* | -0.2% | ? | · | -8.4% | -24.5%
O=C(Nc1ccc2c(c1)OCO2)C1CCN(Cc2cc3c(cc2O)OCO3)CC1 | 12.8% | 2.82µM* | 33.5 | -12.2% | ? | ?
Cc1cc(N2CCOCC2)nc2ccc(NC(=S)N3CCN(c4ccccc4)CC3)cc12 | ? | -5.0% | ? | 0.0% | · | ·
Oc1ccc(N2CCN(c3ncnc4sc5c(c34)CCC5)CC2)cc1 | ? | -23.9% | -82.4* | ? | ? | -25.6%
O=S(=O)(/C=C/C=C/S(=O)(=O)c1ccccc1)c1ccccc1 | 8.91µM* | · | -78.1* | 7.94µM* | ? | 14.1µM*
COc1ccccc1N=c1oc2cc(O)ccc2cc1C(N)=O | 4.5% | -0.4% | -35.7 | 29.6% | -24.6% | ?
Cc1c(C(=O)Nc2ccc(Oc3ccccc3)cc2)sc2nc3n(c(=O)c12)CCC3 | 6.31µM* | 9.2% | -25.8 | ? | · | ?
COc1ccc(N(C(=O)c2ccc(C(C)(C)C)cc2)S(=O)(=O)c2ccc(Cl)cc2)cc1 | · | 1.9% | -17.2 | 3.1% | -14.6% | -4.1%
CC(=O)c1c(NCc2ccccc2)nc(=O)n(-c2ccccc2)c1C | 3.8% | ? | -29.5 | 28.0% | · | ·
OCc1ccccc1O | · | · | · | -10.7% | i | -6.3%
COc1ccc(-c2nc(CS(=O)CC(=O)NCc3ccccc3Cl)c(C)o2)cc1OC (stereo not given) | · | -21.0% | -7.8 | 9.0% | -1.9% | -5.6%
CCOc1ccc(Cc2nnc(SCC(=O)c3ccc(OC)cc3)o2)cc1 | 8.91µM* | -1.1% | 0.5 | ? | ? | -25.6%
CCOC(=O)c1cc2c(C)n(-c3ccc(OCC)cc3)c(C)c2ccc1=O | ? | ? | ? | 39.8µM* | ? | -23.0%
O=C(Cc1ccc(Cl)cc1)Nc1ccc(NC(=O)c2cccs2)cc1 | -4.6% | 2.3% | -34.6 | 4.9% | -5.0% | -7.6%
